Reference: PubChem BioAssay AID1508600 (Functional Genomics Laboratory (NCATS/FGL), 2020)
Out of some 53,000 sequences screened, about 3,700 (7%) were called active.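 How the source made its calls: active means gene knockdowns whose robust z-score for IL-1 alpha signal is at least 2 or at most -2, so actives lie on both sides; inactive means the rest.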 This excerpt belongs to a sample that is enriched for actives.

Assay: Components of the Cytosolic LPS Sensing Pathway: Gene Identification via Genome-wide siRNA Screen;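 further: robust z of the log signal after scaling to non-targeting control siRNA wells of the plate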
Settings: RAW264.7 macrophages, IL-1a HTRF, actives lie on both sides, screened at 100 nM (by protocol), cells primed 5 h with Pam3CSK4 first
In short: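 Knockdown: 100 nM siRNA, 48h, RAW264.7. Stimulation: Pam3CSK4 5 h, then LipidA via TransIT-TKO 24 h. Output: supernatant IL-1a HTRF, negative-control-normalized, log robust z-score; viability by CellTiter-Glo.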

z-score, inactive:
GGAAAGAUGUGGAAGUAAATT against Erc1 -0.977
GGGAUAUGUGAAGCCUCAGTT against Mospd3 -1.21
GGAGAUGAGCUGUAUGUGATT against Nudt19 0.862
CGUGGUCGUGAGAUGUUUGTT against Chid1 1.35
GGAGAAUCAGGGUAGCACATT against Txnl4a -0.52
GGCCAUCUCCUUCAACUAUTT against Ugt2a1 1.24
GGCGUGCGAUAACACGCAATT against Med18 1.05
GGAUGAAGAACUCAGAGUGTT against Slc66a2 -1.24
GGACUCUCAAUGAUGAAUATT against Map7d3 1.85
GGGAGCUAGCAAAAUCGGATT against Eif4g3 0.714
GCGCAAUGACGAUAAACUCTT against Sema3f 0.534
GGUACCAUCACGUUGUGUATT against M6pr -0.76
GGGAUGCUUUGUUGCUGUUTT against Olfr836 0.296
GGCUCUGUGUUGGUAAUGATT against Yipf1 -0.538
GGCGGCUGAAAGUUUUGCATT against Pklr 0.94
GCACUGAAGCCUAGCUGUUTT against BC051142 1.41
GGUUUUCUCGCUCAGACCATT against Wt1 0.352
GGUACAAAGCCAUUGUACGTT against Grpr -0.381
GCGCGCAGUGAACGAAAAATT against Mycn 1.14
CCAUUGAACAGCAGAUUGGTT against Atp7a 0.81
GAGUUCGAUGUUCAGGAGCTT against Ndrg1 -0.354
GGGAAAAACACUUCUCACUTT against Slc35e2 -0.238
CCUCAUGUCUACAAAGUUATT against Gvin1 -1.14
GGGAGUUUGAUUCUGACUCTT against Ank3 -0.264
CCCGUACAUUGAGUGCAAUTT against 6330403K07Rik 0.414
GCCUACGUGAAAUCUCACATT against Mycl 0.147
GGAACAUCCAUGUAUUCAATT against Ube2l3 0.76
GGUUGGUCAGAUGAAGGGUTT against Adgrf3 -0.638
GGAUCAAAAAAAAACUGGATT against Sinhcaf 1.19
GGUACCUCUUCUCCUAAAGTT against Vps16 0.106
GCGAAAGACGAUCAAAACCTT against Scn1a 0.841
GGCAGUCAGCUAAUGCUUATT against Pros1 -0.372
GCAUUGUGCUCAAAUCUGCTT against C1qtnf7 -0.168
GGUACUACAAGAGAAAAGATT against Hdhd2 -0.958
GGUGGACAGGAGAAAGGAATT against Npy6r -0.578
GGACCUUCUUCAAGAAAGUTT against Olfr430 0.0987
GCUGUACCACAACUAGUCATT against Cdc7 0.977
GCUUAUUUGUGGUACACGGTT against D030056L22Rik 0.112
GGUGGUGGGUCCAAUUUUUTT against Jpt1 0.411
GGAUUCAAACUGGUUUUCATT against Ptcd3 1.8
GGAAUACAAACUGCUGUACTT against Urgcp 0.138
GGAACCACACCAUGUGAAATT against Prdm5 0.828
GGAAGACAAUGAUGAUGUUTT against Clns1a -1.82
GAAUCGGAGGACAAAAUACTT against Emx1 0.368
GGGCUAAAGCCUUCAACACTT against Olfr923 0.315
GGAAGUUCGAUGUUCCUAGTT against Cep85 0.779
GGAAGCUUUUGUCGGUCCATT against Hap1 -0.361
CCAUAAGGUAACCUGUACATT against Serpinb1c -0.244
CCAUCAUUUAUGAAGACCCTT against Dcaf7 -1.44
GGUAGAAAACAUAAAUGGUTT against Sec16a 1.71
GCUAACAGCAUCCUUUUUGTT against Vmn1r50 -0.843
GGAAAUUGGUCCAGUUAUUTT against Magee1 1.37
GGGAUGAGUUCUUGUAAAUTT against Unc50 -1.32
GCUAUUUAUCACCAAGACATT against Plpp6 -1.64
GCACGAGGAUGUGAUAUUCTT against Txndc2 -0.65
CGCGUGAUUGAUGUUUUACTT against Atxn10 0.793
GCCUGCUUAAGCUACUUAUTT against Fam210b -1.04
GCAAAUGAAUCAUGGGUGGTT against Rnf141 0.116
GGCAGUGGCUUGGAUAAAUTT against Amdhd2 -0.609
CCUCAGGUUAUUGAAUAUUTT against Rapgef6 0.502
GCUCAGAGCAUGUUGGUGGTT against Dstyk -0.805
GGCACAUGAGACAGCUUUUTT against Tmem160 0.0311
GCAUGCUUAAGCCUAUAAATT against Ncstn -1.88
GGAGUUAAUUGCCCGCAACTT against Rab19 0.588
GGCCUAUGUCAGCACUUUATT against Eif3f -0.113
AGUUCCAGGCGCAGAAACCTT against D8Ertd738e 1.46
CGUGAUGGGACUUGAGAAGTT against Teddm1a -0.454
GGUUCAACUCUCUUUUUGATT against Atp8b5 0.347
GGGAAUGUCUGAAAGUCCCTT against Klhdc10 0.66
GAAGGAAGAAUAUUGGCCCTT against Il17rd -1.88
GGUGAUGCGCCUGAAGGAUTT against Ntng2 -0.668
GCUAUUCAAUCUGAGGAAATT against Olfr1278 0.246
GGAAUUCGUAAAGAUUGCATT against Esrp2 -0.158
GGCGUAAACAUGGUGUGCATT against Taok3 -0.807
CCAAAGAUGCUCCUCACCUTT against Olfr197 -0.158
GGUAUUCCUGUCUCAGGUCTT against Matn1 -0.59
GCCGUUAAACAGUUCUCCCTT against Cyb561a3 -0.455
GCAGAUCUUGUGAUUAAUGTT against Ildr1 0.882
CCUGUGUGUGAAUCUCGUUTT against C1qb 1.11
CCUUUUUUUGGUAACUCGUTT against Sox11 -0.0308
GGAUCUAUUGAUGGUUCAUTT against Tprkb -1.68
GGCUGAAAAACUCAAUUAUTT against Boll -0.813
GCAGUUGGGUUGGUAACUATT against Ash1l 0.101
GGAGGUAUACAGUAAGGAGTT against Fbxo32 0.542
GGAUCUCCAGAGCAGAAAATT against Nckap5 -1.64
GCCAAUUAAUGAUUGCUUUTT against Zfp322a 0.945

z-score, active:
GGAAGUAAAAACAUACCUUTT against Chac2 2.02
GGAGAUCUCAGAGAGUGAGTT against Atn1 -2.52
GGAUGGGAAGACUACCCGATT against Camta2 -2.62
GGAUGAACCACCAUAUGUGTT against Olfr1188 4.69
GGAGAACAUCAAGAACAAUTT against Ap2m1 2.08
GGCUACAGCAAGAAGACUUTT against Ctsw 3.08
GCAAUGGUUCAGUAUGUACTT against Tpgs2 -2.01
CCCUAUCCUGUUCAUCUCUTT against Gpr50 2.83
CCACAGAAUAAGACAAUAUTT against Fbxo34 -3.03
GGGACCAGAACAAAUACAATT against Klc3 4.06
GGCAGAAAGACAUUUUCUUTT against Ift80 -2.53
CCCUCUGUGGUUAAAGACUTT against Tctex1d2 -2.88
GCCUACUCCCAAGAGGAAATT against Gprc5a 2.32
GGAGAUAAAGUCUUAUCACTT against Misp -2.05
GGACAUUGCUAACUGCCUUTT against Snx16 2.37
CCCUGUCUUUCCUAGGCCATT against Mcat -3.3
GGAAACAAGAUUACAUCAATT against Adamts2 2.04
GCCCAAACGAAAAAUGGCCTT against Abl1 2.95
GGUUAGAGAUUGUUCUGUUTT against Olfr267 2.02
GGUGGAGGUGUGAUGGAUUTT against Slamf1 5.09
GUCACAAGCUGUCCAACAATT against Ndufa7 -2.25
GCAGCAGUAAUGAUGGAUCTT against Ncoa3 2.47
